The supplement of paper PMC6555819

Key:
Experiment in all cases: PBM binding z-score (relative to random genomic background probes); higher = stronger binding; sequences stand for … in GC…GCGATTGACAGCGTAGAATGAAGG
[1] = system: PPARg:RXRa DBDmut IVT, anti-RXR (DBD mutation: RXRa K156A/R161A, NR concentration 270 nM, RXRa partner concentration 90 nM)
Outline: (§1)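 Binding buffer was PBS pH 7.4 with 2% milk, 0.02% Triton X-100, 1 mM DTT, 0.2 mg/mL BSA and 0.4 mg/ml salmon testes DNA. In it, ligand-free nuclear receptor dimers were incubated 1 h on custom Agilent 4×180K protein-binding microarrays carrying double-stranded probes. Antibodies against each partner (one per run) detected binding, and z-scores were calculated against random background probes after regression normalization of scanned fluorescence.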

[2] = system: PPARg:RXRa IVT, anti-PPARg (NR concentration 270 nM, RXRa partner concentration 90 nM)
Outline: as §1

[3] = system: PPARg DBDmut:RXRa IVT, anti-PPARg (DBD mutation: PPARg1 K132A/R137A, NR concentration 270 nM, RXRa partner concentration 90 nM)
Outline: as §1

[4] = system: PPARg DBDmut IVT, anti-PPARg (DBD mutation: PPARg1 K132A/R137A, NR concentration 270 nM)
Outline: as §1

[5] = system: PPARg homodimer (NR concentration 180 nM)
Outline: as §1

[6] = system: PXR:RXRa (NR concentration 270 nM, RXRa partner concentration 90 nM)
Outline: as §1

[7] = system: PXR homodimer (NR concentration 270 nM)
Outline: as §1

[8] = system: RARa:RXR (NR concentration 270 nM, RXRa partner concentration 90 nM)
Outline: as §1

[9] = system: RARa homodimer (NR concentration 270 nM)
Outline: as §1

[10] = system: RARb:RXRa (NR concentration 270 nM, RXRa partner concentration 90 nM)
Outline: as §1

[11] = system: RARb homodimer (NR concentration 270 nM)
Outline: as §1

[12] = system: RARg:RXRa (NR concentration 270 nM, RXRa partner concentration 90 nM)
Outline: as §1

[13] = system: RARg homodimer (NR concentration 270 nM)
Outline: as §1

[14] = system: RXRa DBDmut IVT, anti-RXR (DBD mutation: RXRa K156A/R161A, NR concentration 90 nM)
Outline: as §1

[15] = system: RXRa homodimer (NR concentration 180 nM)
Outline: as §1

[16] = system: THRa:RXRa (NR concentration 90 nM, RXRa partner concentration 90 nM)
Outline: as §1

[17] = system: THRa homodimer (NR concentration 90 nM)
Outline: as §1

[18] = system: VDR homodimer (NR concentration 270 nM)
Outline: as §1

| Sequence | PBM binding z-score [1] | PBM binding z-score [2] | PBM binding z-score [3] | PBM binding z-score [4] | PBM binding z-score [5] | PBM binding z-score [6] | PBM binding z-score [7] | PBM binding z-score [8] | PBM binding z-score [9] | PBM binding z-score [10] | PBM binding z-score [11] | PBM binding z-score [12] | PBM binding z-score [13] | PBM binding z-score [14] | PBM binding z-score [15] | PBM binding z-score [16] | PBM binding z-score [17] | PBM binding z-score [18] |
| --- | --- | --- | --- | --- | --- | --- | --- | --- | --- | --- | --- | --- | --- | --- | --- | --- | --- | --- |
| CGTACTAGGTCAGAACAGGACAGTGAAGGATGAT | 6.87 | 6.46 | 1.58 | 0.904 | 1.06 | 1.05 | 0.324 | 1.26 | 0.637 | 3.05 | 2.2 | 2.5 | 3.38 | 0.907 | 0.946 | 3.33 | 0.353 | 0.141 |
| ACTCGGAGGACAAAGGTCAGAGATACGCCAGTGA | 0.715 | 3.35 | 0.221 | -0.524 | 4.07 | 4.02 | 0.592 | 5.15 | 1.44 | 4.56 | 4.52 | 6.21 | 5.31 | 1.01 | 5.52 | 3.61 | 0.755 | 1.56 |
| GGAACGAGGGCAAGTGGATAGCAGAGTTTGATGG | 3.83 | 2.95 | 0.27 | 0.066 | 0.34 | 0.612 | 0.421 | 0.505 | -0.0317 | 2.65 | 1.59 | 1.62 | 2.03 | 1.93 | 0.87 | 1.1 | -0.000164 | 1.39 |
| AGTCATAGTTCATCTAGGTAACGTAAGATATGCT | 0.73 | 2.74 | 1.12 | 0.57 | 1.23 | 2.03 | 1.24 | 1.78 | 0.89 | 3.26 | 2.23 | 3.01 | 3.33 | 2.6 | 2.02 | 2.21 | 0.0435 | 2.02 |
| ACAGACAGGTGAATGAAGGTAACTCAGCTGGACG | 0.834 | 1.06 | 0.562 | -0.518 | -0.217 | -0.156 | -0.221 | 0.42 | -0.316 | 0.743 | 0.0507 | 0.439 | 0.784 | -0.296 | 0.534 | 2.08 | -0.448 | -0.781 |
| TCTTGTAGATCAAAGGTTAAGAAGGCCGAAGCCT | 2.13 | 4.06 | 0.462 | 0.582 | 0.29 | 2.19 | 0.104 | 3.33 | -0.0225 | 1.98 | 1.58 | 1.95 | 0.702 | 0.627 | 3.37 | 1.51 | -0.402 | 0.0638 |
| CCTACTGGGCCACGAAAGGTCATTCATTCAGTGA | 5.95 | 5.87 | 1.4 | 0.0477 | 3.21 | 5.7 | 2.12 | 5.5 | 1.45 | 4.15 | 4.77 | 4.77 | 4.33 | 0.665 | 5.17 | 3.8 | 0.995 | 2.83 |
| CGAACTAGGTCAGAACAGGAGAGTGAAGGATGAT | 7.25 | 7.15 | 1.13 | 1.4 | 0.511 | 0.126 | -0.235 | 0.576 | 0.206 | 2.94 | 1.69 | 2.51 | 3.2 | 0.692 | 1.23 | 1.72 | 0.0817 | 0.129 |
| CAAACTAGGTCACGAACGGTCAAAGTCGAATGAC | 8.77 | 9.13 | 8.12 | 6.44 | 4.03 | 3.71 | 0.663 | 4.05 | 2.03 | 4.7 | 4.43 | 5.69 | 6.24 | 1.66 | 4.56 | 4.08 | 1.74 | 1.44 |
| GCTAGTTGGTCAGTAAAAGGTCACACGCCGGTCG | 1.06 | 3.13 | -0.186 | 0.255 | 3.94 | 5.06 | 0.982 | 6.11 | 1.93 | 4.53 | 5.37 | 5.72 | 5.2 | 0.626 | 5.46 | 3.72 | 1.66 | 1.85 |
| CGTCAAAGTTCAACTAAGGTAACGTTAAGCACGC | 0.539 | 2.1 | 1.06 | 1.28 | 3.26 | 5.84 | 4.4 | 4.54 | 2.15 | 5.22 | 4.42 | 6.02 | 6.57 | 4.55 | 5.24 | 5.42 | 2.19 | 4.26 |
| GCATATAGGTAATACAAGGTGACAGTCCGATTGT | 4.45 | 3.54 | 1.4 | 0.834 | 0.847 | 0.242 | 0.189 | 1.36 | 0.735 | 0.42 | 0.679 | 0.651 | 0.825 | 0.299 | 0.86 | 4.15 | 0.967 | 0.0173 |
| TCTAGCAGGTCAGAGGGTCACTCAAGAGGTACGG | 2.58 | 3.84 | 0.285 | -0.567 | 3.57 | 3.55 | -0.129 | 5.12 | 0.365 | 4.07 | 4.51 | 5.64 | 5.13 | 0.85 | 5.09 | 3.03 | 0.408 | 1.72 |
| TAATATAGGTAAAAGGTGAAAGTCGGTGTGGTAA | 7.05 | 6.22 | 2.17 | 1.62 | 2.02 | 1.8 | 0.982 | 3.16 | 1.75 | 1.94 | 2.01 | 2.15 | 1.32 | 0.341 | 2.95 | 1.87 | 0.816 | 0.638 |
